Structures can show the parent of a compound that is named as a salt.
Test system: S. cerevisiae AD1-9 (efflux-pump deficient), vegetative growth in YPD; in the data active = 2 or more and inactive = the rest
Experiment: growth sensitivity score (doubling time z-score vs DMSO controls); higher = slower growth, strongly negative scores also mark growth inhibition (complete suppression), active = hit call of the paper
Summary of the method: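 Saccharomyces cerevisiae strains BY4741 and AD1-9 were seeded in rich medium in microtiter plates at an OD600 of 0.065. Compounds were added at a 1:100 dilution of DMSO stock. Optical density was read every 15 min for 24 hours on a Tecan GENios reader. Average doubling time was the time taken to reach a set generation point divided by generation number, and the growth sensitivity score was (compound mean − DMSO-control mean)/DMSO-control SD, using eight DMSO controls per experiment.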

**Q.** For `OCCOCCN1CCN(C2=Nc3ccccc3Sc3ccccc32)CC1` [Quetiapine hemifumarate] (stock concentration (mM, diluted 1:100): 7.7), which growth sensitivity score is on record?
**A.** 0.31 (inactive)

**Q.** With `CC(=O)CCCCn1cnc2c1c(=O)n(C)c(=O)n2C` [Lomifylline] (stock concentration (mM, diluted 1:100): 10) as the molecule, how does the growth sensitivity score read?
**A.** -0.96 (inactive)

**Q.** For `CN(CCCN1c2ccccc2CCc2ccccc21)CC(=O)c1ccc(Cl)cc1` [Lofepramine] (stock concentration (mM, diluted 1:100): 10), which growth sensitivity score is on record?
**A.** 51.9 (active)

**Q.** With `NC[C@H]1CC[C@H](C(=O)Oc2ccc(CCC(=O)O)cc2)CC1` [Cetraxate hydrochloride] (stock concentration (mM, diluted 1:100): 9) as the molecule, how does the growth sensitivity score read?
**A.** -0.24 (inactive)

**Q.** For `N[C@@H](C(=O)N[C@@H]1C(=O)N2C(C(=O)O)=C(CSc3cn[nH]n3)CS[C@H]12)c1ccc(O)cc1` [Seapuron] (stock concentration (mM, diluted 1:100): 8.6), which growth sensitivity score is on record?
**A.** -1.14 (inactive)

**Q.** With `CCCN[C@H]1CCc2nc(N)sc2C1` [Pramipexole hydrochloride] (stock concentration (mM, diluted 1:100): 7.1) as the molecule, how does the growth sensitivity score read?
**A.** -2.17

**Q.** How did the growth sensitivity score turn out when `CN(CCO)CC(O)Cn1cnc2c1c(=O)n(C)c(=O)n2C` (stereo not given) [Xanthinol nicotinate] (stock concentration (mM, diluted 1:100): 10) was run?
**A.** 0.36 (inactive)

**Q.** For `Cc1cn([C@H]2C=C[C@@H](CO)O2)c(=O)[nH]c1=O` [Stavudine] (stock concentration (mM, diluted 1:100): 10), which growth sensitivity score is on record?
**A.** 0.68 (inactive)

**Q.** With `O=C(c1ccccc1)c1ccc2n1CCC2C(=O)O` (stereo not given) [Toradol] (stock concentration (mM, diluted 1:100): 6.8) as the molecule, how does the growth sensitivity score read?
**A.** 0.21 (inactive)

**Q.** `CCc1c2c(nc3ccc(OC(=O)N4CCC(N5CCCCC5)CC4)cc13)-c1cc3c(c(=O)n1C2)COC(=O)[C@]3(O)CC` [Irinotecan hydrochloride] (stock concentration (mM, diluted 1:100): 8.7) was tested. Which growth sensitivity score did it give?
**A.** 2.14 (active)

**Q.** For `CN(C)[C@@H]1C(O)=C(C(=O)NCN2CCCC2)C(=O)[C@@]2(O)C(O)=C3C(=O)c4c(O)cccc4[C@@](C)(O)[C@H]3C[C@@H]12` [Rolitetracycline] (stock concentration (mM, diluted 1:100): 10), which growth sensitivity score is on record?
**A.** -1.77 (inactive)

**Q.** For `CN(Cc1cnc2nc(N)nc(N)c2n1)c1ccc(C(=O)N[C@@H](CCC(=O)O)C(=O)O)cc1` [Methotrexate] (stock concentration (mM, diluted 1:100): 14.6), which growth sensitivity score is on record?
**A.** -2.15

**Q.** How did the growth sensitivity score turn out when `Cc1c(O)c(=O)ccn1C` [Deferiprone] (stock concentration (mM, diluted 1:100): 10) was run?
**A.** -1.63 (inactive)

**Q.** `CN(CCOc1ccc(CC2SC(=O)NC2=O)cc1)c1ccccn1` (stereo not given) [Rosiglitazone maleate] (stock concentration (mM, diluted 1:100): 7.6) was tested. Which growth sensitivity score did it give?
**A.** 2.19 (active)

**Q.** Which growth sensitivity score does the source give for `CC(CCCCC(=O)Nc1ccc(C(F)(F)F)cc1)NCCc1cnc[nH]1` (stereo not given) (stock concentration (mM, diluted 1:100): 10) here?
**A.** 1.41 (inactive)

**Q.** For `CC[C@H]1OC(=O)[C@H](C)C(=O)[C@H](C)[C@@H](O[C@@H]2O[C@H](C)C[C@H](N(C)C)[C@H]2O)[C@](C)(OC)C[C@@H](C)C(=O)[C@H](C)[C@H]2N(CCCCn3cnc(-c4cccnc4)c3)C(=O)O[C@]12C` [Telithromycin] (stock concentration (mM, diluted 1:100): 10), which growth sensitivity score is on record?
**A.** 4.79 (active)

**Q.** With `COc1ccc2c(c1)c(CC(=O)O)c(C)n2C(=O)c1ccc(Cl)cc1` [Indomethacin] (stock concentration (mM, diluted 1:100): 10.5) as the molecule, how does the growth sensitivity score read?
**A.** 0.93 (inactive)

**Q.** `CCN(CC)CC(=O)Nc1c(C)cccc1C` [Lidocaine] (stock concentration (mM, diluted 1:100): 9.6) was tested. Which growth sensitivity score did it give?
**A.** -0.9 (inactive)

**Q.** Which growth sensitivity score does the source give for `OCc1cccnc1` [3-Pyridinemethanol] (stock concentration (mM, diluted 1:100): 10) here?
**A.** 0.78 (inactive)

**Q.** How did the growth sensitivity score turn out when `Cc1cccc(C)c1NC(=O)C(C)N` (stereo not given) [Tocainide] (stock concentration (mM, diluted 1:100): 10) was run?
**A.** 1.11 (inactive)

**Q.** How did the growth sensitivity score turn out when `CC(C)C[C@H](NC(=O)[C@@H](COC(C)(C)C)NC(=O)[C@H](Cc1ccc(O)cc1)NC(=O)[C@H](CO)NC(=O)[C@H](Cc1c[nH]c2ccccc12)NC(=O)[C@H](Cc1cnc[nH]1)NC(=O)[C@@H]1CCC(=O)N1)C(=O)N[C@@H](CCCNC(=N)N)C(=O)N1CCC[C@H]1C(=O)NNC(N)=O` [Goserelin acetate] (stock concentration (mM, diluted 1:100): 9.6) was run?
**A.** 0.11 (inactive)

**Q.** For `CNCC[C@H](Oc1cccc2ccccc12)c1cccs1` [Duloxetine] (stock concentration (mM, diluted 1:100): 10), which growth sensitivity score is on record?
**A.** 99.6 (active)

**Q.** Which growth sensitivity score does the source give for `N[C@@H]1CONC1=O` [D-Cycloserine] (stock concentration (mM, diluted 1:100): 10) here?
**A.** 1.38 (inactive)

**Q.** Which growth sensitivity score does the source give for `O=[N+]([O-])c1cccc2cn[nH]c12` [7-Nitroindazole] (stock concentration (mM, diluted 1:100): 10) here?
**A.** -1.05 (inactive)

**Q.** How did the growth sensitivity score turn out when `CN(C)CCc1c[nH]c2ccc(Cn3cncn3)cc12` [Rizatriptan benzoate] (stock concentration (mM, diluted 1:100): 10) was run?
**A.** -1.17 (inactive)

**Q.** Which growth sensitivity score does the source give for `N[C@@H](C(=O)N[C@@H]1C(=O)N2C(C(=O)O)=C(Cl)CS[C@H]12)c1ccccc1` [Cefaclor] (stock concentration (mM, diluted 1:100): 10) here?
**A.** -1.29 (inactive)

**Q.** How did the growth sensitivity score turn out when `O=C1CCc2ccc(OCCCCN3CCN(c4cccc(Cl)c4Cl)CC3)cc2N1` [Aripiprazole] (stock concentration (mM, diluted 1:100): 10) was run?
**A.** 18.5 (active)

**Q.** For `O=C1c2c(O)cc(O)cc2OC(c2ccc(O)c(O)c2)C1O` (stereo not given) [Taxifolin] (stock concentration (mM, diluted 1:100): 10), which growth sensitivity score is on record?
**A.** -0.46 (inactive)

**Q.** With `O=C(O)COCCN1CCN([C@H](c2ccccc2)c2ccc(Cl)cc2)CC1` [Levocetirizine] (stock concentration (mM, diluted 1:100): 10.7) as the molecule, how does the growth sensitivity score read?
**A.** -1.54 (inactive)

**Q.** With `CCCN1CCCC[C@H]1C(=O)Nc1c(C)cccc1C` [Ropivacaine hydrochloride] (stock concentration (mM, diluted 1:100): 7.7) as the molecule, how does the growth sensitivity score read?
**A.** -2 (inactive)

Source: the supplement of paper PMC3414501
